# Compound activity: PubChem, National Center for Advancing Translational Sciences (NCATS)
# In the library only some 1.2% were active in any assay of this set; here they are far more common.
# TRb-SRC2 inh – inhibitors of human thyroid hormone receptor beta-SRC2 interaction | TRbeta-SRC2 peptide binding, fluorescence polarization; receptor liganded with 1 µM T3 | Potency, µM (titrated, usually from 106 µM), inactives show at the top dose activity change, negative = inhibition, usual class: inhibitors | hit rate 0.065% among 280,000;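 also: plate controls were bound peptide for no effect and peptide without receptor for full effect; nearly all actives have a fitted effect of over 50% in size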
#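 A fluorescence polarization screen tested compounds at multiple concentrations against complex formation between 0.6 uM TRb ligand-binding domain and 20 nM Texas Red SRC2 peptide, with 1 uM T3 present; readout after 5 hr.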
# GCN5L2 inh – blocks human GCN5L2 histone acetyltransferase; Q92830; GCN5L2 HAT assay, ThioGlo1 CoA-SH fluorescence; Potency, µM (highest dose often 58.9 µM), inactives show top-dose activity change, negative = inhibition, actives largely listed as inhibitors; hit rate 0.21% among 390,000
# Target sequence (Q92830 whole entry, looked up): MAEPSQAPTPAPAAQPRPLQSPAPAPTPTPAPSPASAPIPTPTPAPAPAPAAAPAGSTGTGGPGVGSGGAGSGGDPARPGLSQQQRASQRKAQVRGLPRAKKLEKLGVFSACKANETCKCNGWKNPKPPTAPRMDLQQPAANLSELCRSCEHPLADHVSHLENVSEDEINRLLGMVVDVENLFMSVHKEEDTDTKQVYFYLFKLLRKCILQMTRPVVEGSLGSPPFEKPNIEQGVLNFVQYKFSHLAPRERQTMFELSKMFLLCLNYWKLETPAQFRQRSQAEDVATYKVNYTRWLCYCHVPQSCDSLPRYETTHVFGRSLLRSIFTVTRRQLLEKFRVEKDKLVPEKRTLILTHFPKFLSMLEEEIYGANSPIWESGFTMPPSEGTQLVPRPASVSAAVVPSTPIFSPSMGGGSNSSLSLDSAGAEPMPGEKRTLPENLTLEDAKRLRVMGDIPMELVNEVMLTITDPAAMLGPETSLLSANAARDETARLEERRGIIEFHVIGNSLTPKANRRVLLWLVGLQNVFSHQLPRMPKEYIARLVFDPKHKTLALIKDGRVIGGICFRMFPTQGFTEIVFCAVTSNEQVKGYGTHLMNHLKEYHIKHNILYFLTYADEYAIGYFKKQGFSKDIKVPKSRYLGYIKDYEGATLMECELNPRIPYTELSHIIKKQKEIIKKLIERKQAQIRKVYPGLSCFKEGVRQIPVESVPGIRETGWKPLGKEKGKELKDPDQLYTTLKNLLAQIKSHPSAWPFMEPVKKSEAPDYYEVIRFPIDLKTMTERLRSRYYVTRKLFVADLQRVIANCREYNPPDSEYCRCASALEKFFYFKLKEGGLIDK
#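 Titration-based screen in which CoA formation is detected via maleimide probe ThioGlo1 (50uM) turning fluorescent on thiol reaction; substrates H3(1-25) 75uM and acetyl-CoA 70uM, GCN5L2 20nM, 20 min incubation at room temperature.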
# RGS12 GoLoco inh – blocks human Gai1 binding to RGS12 GoLoco peptide, red readout | P63096 | Gai1:RGS12 GoLoco peptide FP, rhodamine, 10 min | Potency, µM (top dose mostly 61.6 µM), without a hit: at the highest dose activity, negative = inhibition, actives largely listed as inhibitors | hit rate 0.44% among 230,000; active = well fitted inhibition curve with a large enough effect, not every such curve was filed as active; inactive = no such curve, though single readings can be large or run the other way; also: nearly all actives have a fitted effect of over 30% in size
# VDR inh – vitamin D3 receptor (human) inhibition | VDR-SRC2-3 peptide fluorescence polarization, 2 h | AID 504847 | hit rate 0.93% among 400,000 | Potency, µM, without a hit: max response, negative = inhibition, most hits filed as inhibitors
#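 Signal is fluorescence polarization, reporting how far test compounds block the interaction of VDR with the SRC2-3 coregulator peptide after a 2 h room-temperature incubation.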
# TR SRC2 fluor cs – counter-screen for TRb-SRC2 inhibitors: fluorescence interference; TRb/SRC2 Texas Red total fluorescence interference; Potency, µM (titrated, usually from 106 µM), inactives show top-dose fluorescence change, negative = quenching; AID 1479; hit rate 0.29% among 280,000; active = well fitted curve in either direction with a large enough effect; inconclusive = small, poorly fitted or top-dose-only effect
#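 Flags fluorescent or light-absorbing compounds by total fluorescence, S + 2P, at 555 nm excitation and 632 nm emission. Mixture: 20 nM Texas Red SRC2 peptide, 0.6 uM human TRb LBD, 1 uM T3, 5% DMSO; compound exposure 5 h at ambient temperature.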
# Active calls of the source: *; ? = inconclusive; · = no result given; ! = repeats disagree; [ ] = another dose, or the depositor's remark. Unless noted, calls follow the shape of the dose curve; as a rule, active = well fitted curve in the direction sought with a large enough effect; inconclusive = small, poorly fitted or top-dose-only effect, or another doubt; inactive = no such curve, though single readings can be large; an effect the other way counts as inactive or inconclusive. Unless noted, % is scaled to controls: 0 for no effect and ±100 for the full control effect; potency is read from the fitted curve at half-maximal effect.
SMILES,TRb-SRC2 inh,GCN5L2 inh,RGS12 GoLoco inh,VDR inh,TR SRC2 fluor cs
O=C(Nc1cccc2cccnc12)OCc1ccccc1,·,·,·,0%,·
O=c1oc2ccc(Br)cc2cc1-c1nc2c(s1)CCc1ccccc1-2,·,·,·,-19%,·
COC(=O)[C@H](Cc1ccccc1)NC(=O)[C@@H](C)CO,-11%[11.2 µM],·,·,·,?
O=C1C(Cl)=C(N2CCN(c3ccccc3[N+](=O)[O-])CC2)C(=O)c2ccccc21,-2%,-3%,-1%,40µM*,-7%
CS(=O)(=O)Nc1cccc(-c2nc(NCc3cccnc3)c3ccccc3n2)c1,9%,-3%,-1%,-3%,0%
CCCS(=O)(=O)N1CC(=O)N(c2ccc(Cl)cc2C)C(C)(C(=O)NC2CCCC2)C1 (configuration not stated),-5%,-8%,·,-1%,28µM*[quencher]
O=C1C=C(C2OC(CO)C(O)C2O)C(=O)N1 (configuration not stated),·,·,·,40µM*,·
CCOc1ccc(-c2nnc(-c3ccncc3)o2)cc1,-5%,-12%,-1%,71µM*,0%
O=C(/C=C/C#Cc1cccc(NS(=O)(=O)c2ccccc2)c1)NO,-5%,14%,·,-18%,?
CCOC(=O)c1c(NC(=O)/C=C/C(=O)O)sc(C)c1-c1ccc(Cl)cc1,?,1%,14%,40µM*,-2%
Cc1ccccc1NC1=C/C(=N\S(=O)(=O)c2ccc(C(=O)O)cc2)c2ccccc2C1=O,·,-2%,·,?,·
Cc1ccc(NC(=S)Nc2cccc3cnccc23)cc1C,8%,15%,28%,?,3%
Cc1cc(O)c(C=O)c(O)c1C(=O)O,-5%,3%,5%,9%,0%
COc1ccc(C2CC(=O)N3CN(C4CCCCC4)CSC3=C2C#N)c(OC)c1 (configuration not stated),-4%,-19%,·,?,-1%
Cc1ccccc1C(=O)NC(=S)NCC1CCCO1 (configuration not stated),-6%,2.5µM*,-4%,7%,-3%
Oc1ccc(N=Cc2ccc(OCc3ccccc3)cc2)cc1,40µM*,0%,-103%,?,13%
Cc1cc(C(=O)Nc2ccc(Nc3ccccc3)cc2)ccc1[N+](=O)[O-],·,-20%,·,25µM*,·
COc1ccc2c(c1OC)C(Cc1ccccc1)N1CCc3cc4c(cc3C1C2)OCO4 (configuration not stated),1%,?,19%,?,-1%
c1ccc2[nH]c(SN3CCOCC3)nc2c1,-19%,-19%,8.9µM*,·,2%
CCOC(=O)c1c(-c2ccc(C)cc2)csc1NC(=O)c1cc(=O)c2cc(C)ccc2o1,-5%,?,·,28µM*,?
Cc1ncc(CO)c(/C=N/NC(=S)Nc2cccc(Cl)c2)c1O,-7%,-3%,13%,79µM*,-4%
OC[C@@H]1O[C@@H](n2cnc3c(SCc4ccccc4)ncnc32)[C@@H](O)[C@H]1O,·,·,3%[14.2 µM],·,·
O=c1c(C(c2ccccc2)c2c(O)sc3ccccc3c2=O)c(O)sc2ccccc12,21%,25µM*,9%,4%,-4%
CN(CC(=O)NCc1ccc(F)cc1)S(=O)(=O)c1ccc2[nH]c3c(c2c1)CCCC3,-7%,-18%,·,13%,18µM*[quencher]
Cc1ccc(/C=C/C(=O)c2ccc([N+](=O)[O-])o2)cc1,·,-9%,·,5.6µM*,·
SMILES,TRb-SRC2 inh,GCN5L2 inh,RGS12 GoLoco inh,VDR inh,TR SRC2 fluor cs
CCCCCCCC/C=C\CCCCCCCC(=O)OC[C@@H](O)[C@H]1OC[C@H](O)[C@H]1O,6%[201 µM],·,·,·,2%[201 µM]
CC(=O)c1ccc(NC(=O)CSc2nnc(-c3ccco3)c(-c3ccco3)n2)cc1,-4%,?,13%,22µM*,0%
c1ccc2c(N3CCOCC3)nc(-c3ccoc3)nc2c1,·,-13%,8%,?,·
Cc1cccc(OCC(=O)NCC2(N3CCN(C)CC3)CCCCC2)c1C,-10%,-9%,·,6%,1259µM*[quencher]
CC1CCCC2(C1)NC(=S)N(c1ccccc1)N2 (configuration not stated),-11%,-5%,6%,?,1%
CCC(/C=C1\Sc2ccc(OC)cc2N1CCO)=C\c1sc2ccc(OC)cc2[n+]1CCO,?,?,-190%,79µM*,50µM*[fluorescent]
CC(C)C(=O)OCC(C)(C)C(O)C(C)C (configuration not stated),2%[201 µM],·,·,·,2%[201 µM]
C[C@@H]1/C=C\CC(=O)OC[C@H](C)C(=O)N[C@@H](Cc2ccccc2)C(=O)OC1,-1%[11.2 µM],·,·,·,3%[11.2 µM]
NCCCN(Cc1ccccc1)c1ccc(Br)cn1,·,·,·,3%,·
O=[N+]([O-])c1ccc(Cl)c2c1C1C=CCC1C(c1ccccn1)N2 (configuration not stated),9%[53 µM],-10%,-2%,?,-8%[53 µM]
S=P(c1ccc(N2CCOCC2)cc1N1CCOCC1)(N1CCOCC1)N1CCOCC1,-3%,9%,-10%,79µM*,-1%
O=C(NCc1cccnc1)[C@@H]1[C@@H](C(=O)O)[C@H]2CC[C@@H]1O2,·,·,3%[14.2 µM],·,·
C[C@]12C[C@@](C)(C=C1/C=C/c1ccc(C(F)(F)F)cc1)C(=O)C[C@H]2c1ccc(C(F)(F)F)cc1,6%,·,-2%,2%,2%
COC(=O)N1C(=O)[C@@](Cc2ccccc2)(c2ccccc2)N1C(=O)OC,·,2%,·,?,·
CCOC(=O)C1=CN(C(=O)OC(C)(C)C)C(CN2C(=O)COCC2=O)C1 (configuration not stated),2%,·,·,?,-4%
S=c1nc(-c2cc(Cl)ccc2Cl)[nH][nH]1,1%,3.5µM*,13%,?,-2%
CCOC(=O)c1c(-c2ccccc2)oc2ccc(NS(=O)(=O)c3ccc(C)cc3)cc12,-12%,0%,·,9%,40µM*[quencher]
O=Nc1ccc(NO)cc1,-4%,·,-15%,·,0%
CC(=O)CSc1nnc2cc(C)c3cc(C)cc(C)c3n12,-14%,1%,·,12%,25µM*[quencher]
